From article PMC5540273 (PLoS ONE, 2017)

Legend:
Conditions in all cases: concentration: 1 μM, replicates: in singlicate; n = 1
[1] = test system: CAMK2G
[2] = test system: CAMK4
[3] = test system: CAMKK1
[4] = test system: CAMKK2
[5] = test system: CASK
[6] = test system: T1, CDC2L1
T1 construct: gene CDK11B

[7] = test system: CDC2L2
[8] = test system: T2, CDC2L5
T2 construct: gene CDK13

[9] = test system: T3, CDK11
T3 construct: gene CDK19

[10] = test system: CDK2
[11] = test system: CDK3
[12] = test system: CDK4-cyclinD1
[13] = test system: CDK4-cyclinD3
[14] = test system: CDK4
[15] = test system: CDK5
[16] = test system: CDK7
[17] = test system: CDK8
[18] = test system: CDK9
[19] = test system: CDKL1
[20] = test system: CDKL2
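Note: KINOMEscan kinase panel screen.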

Structure (SMILES) | %Inh [1] [%] | %Inh [2] [%] | %Inh [3] [%] | %Inh [4] [%] | %Inh [5] [%] | %Inh [6] [%] | %Inh [7] [%] | %Inh [8] [%] | %Inh [9] [%] | %Inh [10] [%] | %Inh [11] [%] | %Inh [12] [%] | %Inh [13] [%] | %Inh [14] [%] | %Inh [15] [%] | %Inh [16] [%] | %Inh [17] [%] | %Inh [18] [%] | %Inh [19] [%] | %Inh [20] [%]
FC(F)(F)c1ccc(-c2ncn(CCCN3CCOCC3)c2-c2ccncc2)cc1 [SB-217780] | 21 | 14 | 11 | 18 | 0 | 0 | 14 | 15 | 0 | 0 | 0 | 0 | 1 | 9 | 0 | 9 | 12 | 0 | 13 | 0
COC(=O)c1c(-c2ccccc2)c2cc(Br)ccc2c(=O)n1Cc1ccc(NC(=O)CCC(=O)O)cc1 | 8 | 0 | 0 | 0 | 0 | 16 | 0 | 13 | 7 | 4 | 5 | 0 | 0 | 8 | 0 | 5 | 0 | 0 | 1 | 0
O=C(Nc1n[nH]c2nc(-c3ccccc3)c(Cl)cc12)C1CC1 [SB-734909] | 0 | 0 | 0 | 1 | 35 | 0 | 18 | 0 | 0 | 2 | 0 | 0 | 0 | 9 | 0 | 15 | 3 | 0 | 41 | 35
Cc1cc(Nc2nc(-c3cccc(C)n3)nc3ccccc23)ccn1 [GW872411] | 0 | 0 | 0 | 0 | 7 | 0 | 0 | 0 | 0 | 0 | 0 | 0 | 0 | 0 | 0 | 0 | 0 | 0 | 17 | 0
CCC(=O)c1c(-c2ccccc2)c2cc(Cl)ccc2c(=O)n1Cc1cc(C(=O)NC2CC2)n(C)n1 | 6 | 0 | 2 | 15 | 0 | 4 | 0 | 0 | 3 | 0 | 0 | 3 | 0 | 0 | 0 | 12 | 14 | 11 | 0 | 3
O=C(NCc1cccs1)c1cc(C(=O)c2c(Cl)cccc2Cl)c[nH]1 [GW823670] | 0 | 15 | 0 | 0 | 5 | 0 | 0 | 0 | 14 | 0 | 15 | 0 | 0 | 0 | 0 | 0 | 16 | 0 | 8 | 0
Cc1nnc(-c2ccc(C)c(-c3ccc(C(=O)O)cc3)c2)o1 [GW608005] | 3 | 0 | 7 | 0 | 1 | 0 | 0 | 0 | 0 | 0 | 0 | 0 | 0 | 29 | 0 | 0 | 21 | 0 | 0 | 6
CN(C)c1cc(-c2ccc3c(N)n[nH]c3c2)nc(N)n1 [GSK2219329] | 19 | 0 | 0 | 9 | 0 | 0 | 22 | 0 | 0 | 10 | 0 | 0 | 0 | 0 | 0 | 0 | 0 | 0 | 7 | 11
CCC(=O)c1c(-c2ccccc2)c2cc(Cl)ccc2c(=O)n1Cc1cc(S(C)(=O)=O)n(CC(F)F)n1 | 0 | 0 | 0 | 6 | 5 | 1 | 2 | 24 | 0 | 0 | 0 | 0 | 0 | 0 | 0 | 0 | 0 | 2 | 0 | 0
COc1cc2nccc(Nc3cccc(Oc4ccccc4)c3)c2cc1OC.Cl [GW284543] | 19 | 0 | 8 | 19 | 1 | 0 | 11 | 0 | 0 | 0 | 0 | 1 | 0 | 30 | 0 | 0 | 37 | 0 | 9 | 7
Cc1nc(N(C)[C@H]2CN(C(=O)CC#N)CC[C@H]2C)c2cc[nH]c2n1 | 12 | 6 | 7 | 4 | 15 | 0 | 0 | 0 | 0 | 0 | 2 | 0 | 23 | 0 | 16 | 11 | 0 | 0 | 0 | 0
